From PubChem BioAssay come the findings set out here.

This experiment in a line: HepG2 liver cancer cell viability effects, profiling panel, resazurin fluorescence, 24 h, PK04 Diversity Set (AID 1172). Note: test concentration not given here. To be noted: higher = more signal. Background: The colour change of resazurin is a common sign of viable cells or microbes.
`CCCCCN1CC=CC23O[C@@H]4/C=C\CCCOC(=O)C4[C@H]2C(=O)N(C(C)CO)[C@@H]3C1=O` (some centres undefined) gave a z-score of 0.652. In turn, `COc1ccc([Si](C)(C)[C@@H]2[C@@H](CCO)O[C@]3(C(=O)N(Cc4cccc(NC(=O)[C@H](C)O)c4)c4ccccc43)[C@H]2C)cc1` yielded a z-score of -5.97. Then `Cc1ccc(S[C@]2(C(=O)NCc3ccccc3)CC(=O)N(C3CCCCC3)[C@@H]2c2ccc(CO)cc2I)cc1`, with -0.636; and `CC(C)c1ccc(NN2C(C(O)c3ccc(F)cc3)C=CC3C(=O)N(c4ccccc4)C(=O)C32)cc1` (centres undefined), with -0.0361. The figure for `COC(=O)[C@@]1(Cc2ccccc2)[C@H]2c3cc(C(=O)N4CCCC4)n(CCc4ccccn4)c3C[C@H]2CN1C(=O)c1ccccc1` is 0.281; for `CCCN1C(=O)[C@]2(Cc3ccccc31)N=C(c1ccc(OCCCO)cc1)O[C@@H]2c1ccccc1` it is -0.222; for `O=C1[C@H]2C=C(I)[C@H](C[C@@H]2OCCOCCO)[C@@]12CO2` it is 0.0263. `CCCCCCc1nc(Cc2cc(OC)c(OC)c(OC)c2)cc2c1[Si](C(C)C)(C(C)C)OC2`: the z-score worked out at 0.842.

Turning to `COC(=O)C(CC#Cc1ccc2c(c1)[C@]1(C(=O)N2)[C@H](c2ccc(O)cc2)N2[C@H](c3ccccc3)[C@H](c3ccccc3)OC(=O)[C@H]2[C@@H]1C(=O)NC[C@H](O)c1ccccc1)C(=O)OC`, the z-score is -0.0495. In turn, `COCCOC(=O)N1C(=O)[C@@]2(c3cc(C#CC4=CCCCC4)ccc31)[C@H](c1ccccc1OCCO)N1[C@H](c3ccccc3)[C@H](c3ccccc3)OC(=O)[C@H]1[C@@H]2C(=O)N1CCN(c2ncccn2)CC1` gave a z-score of 0.574. As for `O[C@@H](Cc1ccccc1)[C@@H](/C=C/C1CC1)N(CC#Cc1ccccc1)Cc1ccccc1Br`, the z-score was 1.67.

`COc1cc2c(cc1O)C=[N+](Cc1sc3ccccc3c1Cl)CC2` registered a z-score of 0.19.

For `COc1ccc(C#Cc2ccc3c(c2)[C@]2(C(=O)N3)[C@H](C(=O)O)[C@H]3C(=O)O[C@H](c4ccccc4)[C@H](c4ccccc4)N3[C@@H]2c2ccc(O)cc2)cc1`, the z-score was -0.704.

`Cn1cccc1C(O)C1C=CC2C(=O)N(c3ccccc3)C(=O)C2N1Nc1ccccc1` (centres undefined) showed a z-score of -0.194. `Cc1ccc(F)cc1S(=O)(=O)N[C@@H]1CCN(Cc2ccc(Br)cc2)C1` displayed a z-score of -0.281. Molecule `CC1CC/C=C\[C@H]2OC34C=CCN(Cc5ccccc5)C(=O)[C@H]3N(C(CO)C(C)C)C(=O)[C@@H]4C2C(=O)O1` (some centres undefined) registered a z-score of 0.145. `CCOC(=O)C1=C[C@@H](C(C)C)N(S(=O)(=O)c2ccc(C)cc2)[C@H]1c1ccc(C(F)(F)F)cc1` gave a z-score of -0.698. The figure for `COCCCNC(=O)[C@@]1(Sc2ccc(C)cc2)CC(=O)N(C2Cc3ccccc3C2)[C@@H]1c1ccc(CO)cc1` is 0.183; for `C[N+](C)(C)CCCC[C@@H]1NC(=O)[C@@H]2C[C@H](C(=O)NCCCCCCN)[C@H](c3cccc(OCCO)c3)N2C1=O` it is -0.418; for `C=CCC(OC(C)=O)[C@@H]1[C@@H](N(Cc2ccc(-c3ccccc3)cc2)C(=O)c2ccc(-c3ccccc3)cc2)c2cc(OCCCO)ccc2N1C(=O)c1ccc2ccccc2c1` (some centres undefined) it is -0.723. Turning to `CC1CC/C=C\[C@H]2OC34C=CCN(C(C)C)C(=O)[C@H]3N(CCO)C(=O)[C@@H]4C2C(=O)O1` (some centres undefined), the z-score is -0.961. `CCCNC(=O)[C@@H]1c2ccccc2C(=O)N(Cc2ccc(OC(F)(F)F)cc2)[C@H]1c1ccc(CO)cc1` came in with a z-score of 0.266. With `CC(C)NC(=O)[C@@]1(C)c2ccccc2C(=O)N(Cc2ccc(OC(F)(F)F)cc2)[C@H]1c1ccc(CO)cc1`, the z-score is -1.09. `COc1ccc(CCNC(=O)[C@@]2(Cc3ccccc3I)c3ccccc3C(=O)N(C3CCCCC3)[C@H]2c2ccc(CO)cc2)cc1` yielded a z-score of -0.0428.
